Experimental data as given in the supplement of paper PMC10681739.

target: RUNX1 (UniProt Q01196); assay: RUNX1 binding intensity (PBM fluorescence) in presence of ETS1, normalised to RUNX1-only experiment (arbitrary fluorescence units); higher = stronger binding; settings: RUNX1 concentration 2 nM; ETS1 concentration 25 nM
Procedure: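 Cooperative gcPBM on 36-bp genomic probes with neighbouring ETS1 and RUNX1 sites. Recombinant human RUNX1 (2 nM) was incubated alone or with ETS1 (25 nM) and detected with anti-RUNX1 antibody plus Alexa488 secondary. Values are medians over 4 replicate spots; the RUNX1+ETS1 data were normalised to the RUNX1-only data. The probes sit in constant array flanks that are not printed.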
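Note: Full-length recombinant human ETS1 or RUNX1 bound to double-stranded 36-bp genomic probes on microarrays, detected by protein-specific primary antibody and Alexa488 secondary, spot fluorescence as median of four replicate spots.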

Chain of RUNX1 (Q01196 whole entry): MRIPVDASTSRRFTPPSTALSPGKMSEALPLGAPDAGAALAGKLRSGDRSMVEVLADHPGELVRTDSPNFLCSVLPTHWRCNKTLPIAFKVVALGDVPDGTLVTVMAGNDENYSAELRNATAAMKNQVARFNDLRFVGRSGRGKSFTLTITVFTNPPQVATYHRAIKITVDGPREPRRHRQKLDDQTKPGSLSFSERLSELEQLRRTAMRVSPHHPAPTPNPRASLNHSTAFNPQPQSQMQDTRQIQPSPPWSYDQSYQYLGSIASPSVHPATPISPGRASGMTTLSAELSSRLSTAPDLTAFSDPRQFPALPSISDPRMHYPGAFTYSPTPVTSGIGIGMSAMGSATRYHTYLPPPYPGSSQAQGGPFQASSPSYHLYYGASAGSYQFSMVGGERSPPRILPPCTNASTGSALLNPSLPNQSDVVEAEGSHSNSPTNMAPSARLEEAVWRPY

Row | Sequence | RUNX1 binding intensity
1 | GCCACACAGGCAGGAAAGCCACAGCCCACGTCTCCG | 885
2 | CCGATGGCGGCGGAACTGTGGTCAGGGCTGCCCTGA | 921
3 | GCCCACTTCCTGCCGTAAGAGAAAACCACTAACACA | 4760
4 | ACTCCCTAGAGCAGGAAGCCTGTGGTTTGTAATTGG | 1480
5 | CATCAAGTATTTCCTCACGCAAGCAACCGCATCCAT | 1380
6 | AAAGTTGTATAGTGAGGATGTGGTCAAGAACTCACC | 1180
7 | AGGACCGGAAGTGCCCGAGGGCGGCCGCAGAACGGT | 1320
8 | TGTGTCACTTCCCTATCTGTTGCGGTTGTTCACTCC | 2930
9 | GGTCCCCCCGGTTCCGGCGCGGTTGAGGCCTTCGGT | 1170
10 | GAAAGGGTTCATCCAGGAAACCACAACCCAGTGCCG | 2110
11 | CGGCTGTTTTCCAGGATGTTGTGGTCATGGCGGTGT | 4090
12 | AGGACACAGACAGGAAACCCGCAGGCTTTGTTTTTT | 1470
13 | GTTGAAATTGAGCTTCCGTTGGTGGTTAACCCTCTG | 1310
14 | AGGGAAGCAGGAAGTGACTGCGGGAGTGGAGCCGGC | 1080
15 | TCTAGTTCTGGTTTCCGGACCGCATTCGGAACTAGA | 1350
16 | GTTGGGTGGGGAAGTGGATGGTGGTTTTGGCAGAGG | 1210
17 | TTTGCTGCAGAAGGATGTGGTTTATTCAGGTTTGAC | 1270
18 | GACAAAACACAGAAAGGAAGTGGTCAACTATTGCAC | 1600
19 | AAAGACAGGATGTGGGGGAGTGAGCCACAAGGGCCC | 2080
20 | CTGACACTTCCGGGAGCCTTGTAGCCACAGGAATCA | 1800

Row | Sequence | RUNX1 binding intensity
21 | GCAGAGTTTACAACAGGATGTGGTTATTGGCGCTGC | 4380
22 | GAGACACTCTGCTTCCTGCGGTGGAAGATTCAGTAT | 1080
23 | GTGAACTTCCTCCCCCACTGCCTATTTTTACCGCAG | 3950
24 | CCGAGCTTAACGACATCCTGCGGCTCAGCGTGGAGG | 1190
25 | AGGCAAACTACAGGAAGATCCTGCCCGCAACTTGGT | 931
26 | GACTCCATTTCCCGTCGGCTCGCGGTGGGAGCGCCG | 1900
27 | AGCTTGACGAAGGCTTCCTGTGGTTTGGGTTGATGT | 1530
28 | CCGCGCACCCGGAACTACCTCCCGACCCGCATCCCC | 1440
29 | TGCACGGTAAGCAGGAAGCTGCGGCCGAGCTGAGTC | 1030
30 | CCCAATTTCCTTTGCTCTGCTGTCTGCCAACCGCAA | 4340
31 | TGGCTTATCCTAACAGGAAGTGGTTTATCTGATCCT | 2390
32 | CCATATCTGGCTTCCTAAGGAGGAACCACAAACCGT | 1080
33 | CGCCGCTCAACTTCCGGCAACCACAGCTCTCTCTGA | 3150
34 | GCGAGAGGGAGGAAGTGACTCACCAACCACAACAAA | 1220
35 | CTCTGAGCAGGAAGTGACAAAACCACGCAGGGCAGG | 1160
36 | CTGCCCAGCCACTTCCTGCCCAACCACAGACTGACA | 6000
37 | GCTGCAGCAGGCGGGAAGTCTGCGGTTCGCGGGCTC | 1830
38 | GGCAACCGGCCCCGGAAGTTGCGGCAGGTGCGTCCA | 1640
39 | GCTGGGGCAGGAAGCTTCTAGGCCACAGACAGGACG | 865
40 | AGGGCTGAAACAGGATGTGGTGAGTGAGGTAGGGTG | 3160
